Data on seven compounds can be found in PubChem BioAssay (Tox21).

Assay [1] in a line: qHTS assay to identify small molecule agonists of the hypoxia (HIF-1) signaling pathway - cell viability counter screen (AID 1224844; calls by dose curve; further: nearly all actives have a fitted effect of over 50% in size). The method in brief:
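Cells (HRE-bla ME-180, 2,000 per well) sat 5 hrs at 37C, got compound for 17 hrs, were read for CCF4-AM FRET, and were finally lysed with CellTiter-Glo for a 30 min room-temperature luminescence read.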
Background: qHTS replaces the single test concentration by a dilution series.

Assay [2] can be described thus: qHTS assay to identify small molecule agonists of H2AX - cell viability counter screen (AID 1224847; calls by dose curve; further: top concentration of the series differs between compounds; nearly all actives have a fitted effect of over 30% in size). The method in brief:
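Cytotoxicity counter screen in wild-type CHO-K1 cells: a 3 hr compound treatment at 37C across 15 concentrations, followed by CellTiter-Glo luminescence to gauge viable cells.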

A short description of assay [3]: qHTS assay to identify small molecule antagonists of the estrogen related receptor (ERR) signaling pathway from Tox21 library (AID 1224848). Further: nearly all actives have a fitted effect of over 50% in size. Further: potency means the concentration at half of the fitted maximal effect. In a few lines: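 Cells: ERR line, 2,000/well; 6 h preincubation 37 C/5% CO2. Cpd in DMSO via pin tool; 18 h, 37 C. ONE-Glo, 30 min RT, luminescence.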
Assay [4] can be described thus: qHTS assay to identify small molecule agonists of the estrogen related receptor (ERR) signaling pathway from Tox21 library (AID 1224849; calls by dose curve; further: nearly all actives have a fitted effect of over 15% in size). The following applies: ERR reporter cell line, ONE-Glo luciferase, 18 h; at 92.4 µM (top of the series) unless noted. In a few lines: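 Screening used an NTP-provided ERR luciferase cell line. Compounds in DMSO were added 6 h after seeding and left 18 h at 37 C before a 30 min ONE-Glo step and luminescence reading.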

The nature of assay [5]: qHTS RealTime-Glo MT Cell Viability Assay in HEK293 cells - 32 hour (AID 1224868). Further: top concentration of the series differs between compounds; nearly all actives have a fitted effect of over 50% in size. In a few lines: (§1)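 Homogeneous bioluminescent viability format in HEK293 cells (600 cells/well). Following 5 h at 37 C/5% CO2, 23 nL compound was pintooled; the signal was measured repeatedly during 40 h incubation.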
Assay [6] in a line: A CellTox Green Cytotoxicity Assay to monitor cytotoxicity in HEK293 cells - 0 hour (AID 1224869). Further: nearly all actives have a fitted effect of over 50% in size. The method in brief: (§2)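 Fluorescence intensity, read at 0, 8, 16, 24, 32 and 40 h of compound treatment, reflected dye binding to DNA of dead HEK293 cells; compounds (23 nL, DMSO) were added 5 h after plating cells with reagent.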
The nature of assay [7]: qHTS RealTime-Glo MT Cell Viability Assay in HepG2 cells - 40 hour (AID 1224870). Further: nearly all actives have a fitted effect of over 50% in size. In a few lines: (§3)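 HepG2 cells mixed with RealTime-Glo MT reagents (NanoLuc plus cell-permeant prosubstrate) were seeded at 600 cells/well, incubated 5 h at 37 C/5% CO2, then pinned with compounds in DMSO; nonlytic luminescence tracked viability during 40 h treatment.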
The nature of assay [8]: A CellTox Green Cytotoxicity Assay to monitor cytotoxicity in HEK293 cells - 40 hour (AID 1224871). Further: nearly all actives have a fitted effect of over 45% in size. The method in brief: as §2
Assay [9] in a line: qHTS RealTime-Glo MT Cell Viability Assay in HepG2 cells - 8 hour (AID 1224873). Further: nearly all actives have a fitted effect of over 55% in size. The method in brief: as §3
Assay [10] can be described thus: A CellTox Green Cytotoxicity Assay to monitor cytotoxicity in HEK293 cells - 24 hour (AID 1224875). Further: nearly all actives have a fitted effect of over 45% in size. The method in brief:
as §2

Assay [11] is described as follows: A CellTox Green Cytotoxicity Assay to monitor cytotoxicity in HepG2 cells - 16 hour (AID 1224876). Further: nearly all actives have a fitted effect of over 45% in size. The method in brief:
(§4)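 Using 1536-well format, dye-containing HepG2 suspension was seeded, allowed 5 h at 37 C/5% CO2, dosed by pintool with compounds, positive and negative controls, and imaged for fluorescence across 40 h.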

A short description of assay [12]: qHTS RealTime-Glo MT Cell Viability Assay in HepG2 cells - 32 hour (AID 1224877). Further: nearly all actives have a fitted effect of over 55% in size. In a few lines:
(§5)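 Cell number in HepG2 cultures estimated from NanoLuc luminescence generated by metabolic reduction of a prosubstrate by living cells. The homogeneous, nonlytic format allowed repeated reads at 0, 8, 16, 24, 32 and 40 h of compound exposure.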

A short description of assay [13]: A CellTox Green Cytotoxicity Assay to monitor cytotoxicity in HepG2 cells - 24 hour (AID 1224878). Further: nearly all actives have a fitted effect of over 45% in size. The method in brief: as §4
Assay [14] in a line: A CellTox Green Cytotoxicity Assay to monitor cytotoxicity in HepG2 cells - 40 hour (AID 1224879). Further: nearly all actives have a fitted effect of over 40% in size. In a few lines:
as §4

Assay [15] in a line: qHTS RealTime-Glo MT Cell Viability Assay in HEK293 cells - 0 hour (AID 1224880). Further: nearly all actives have a fitted effect of over 45% in size. Further: potency means the concentration at half of the fitted maximal effect. In a few lines:
(§6)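 Viable HEK293 cells reduce a cell-permeant prosubstrate; the product diffuses out and is consumed by NanoLuc in the medium to give light. Compounds went in after a 5 h incubation and plates were read over the treatment course.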

Assay [16] is described as follows: qHTS RealTime-Glo MT Cell Viability Assay in HepG2 cells - 24 hour (AID 1224867). Further: nearly all actives have a fitted effect of over 50% in size. The method in brief:
as §5

Assay [17] can be described thus: qHTS RealTime-Glo MT Cell Viability Assay in HEK293 cells - 16 hour (AID 1224872). Further: nearly all actives have a fitted effect of over 50% in size. Further: potency means the concentration at half of the fitted maximal effect. In a few lines: as §1
Assay [18] in a line: qHTS RealTime-Glo MT Cell Viability Assay in HEK293 cells - 40 hour (AID 1224874). Further: nearly all actives have a fitted effect of over 50% in size. Further: potency means the concentration at half of the fitted maximal effect. The following applies: RealTime-Glo luminescence; max response: active compounds read low. In a few lines: as §6
The nature of assay [19]: qHTS assay to identify small molecule agonists of the hypoxia (HIF-1) signaling pathway (AID 1224846; active means well fitted activation curve with a large enough effect in the signal ratio in the repeat runs, not every such curve was filed as active; the % refers to the signal ratio). The method in brief: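 A low-serum medium (0.5% dialyzed FBS) holding 2,000 HRE-bla ME-180 cells per well is preincubated for 5 hrs, dosed with compounds by pintool, and kept a further 17 hrs at 37C, 5% CO2 before CCF4-AM FRET detection of beta-lactamase.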
Assay [20] in a line: qHTS assay to identify small molecule agonists of H2AX (AID 1224845; active means well fitted activation curve with a large enough effect in the signal ratio in the repeat runs, not every such curve was filed as active; the % refers to the signal ratio). The method in brief:
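Wild-type CHO-K1 cells plated overnight, then exposed 3 hr at 37C to compounds at 15 concentrations (0.76% DMSO). Lysed, then HTRF anti-pH2AX(S139)-cryptate/anti-H2AX-d2 detection after 24 hr at room temperature; emissions 665 and 620 nm.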

The structures appear in SMILES notation. Unmarked numbers belong to inactive results. Records with an inconclusive call do not appear. Active and inactive are the calls of the source. Unless noted, the call rests on the fitted dose curve; in most records, active means well fitted curve in the direction sought with a large enough effect in the repeat runs; inconclusive means weak or mixed curves; inactive means no such curve, though single readings can be large; an effect the other way counts as inactive or inconclusive.
On the % scale 0 is the no-effect control and ±100 the full control effect.

`O=C1Cc2cc(Cl)ccc2N1`: the Potency entry in [1], in [2], in assay [3], in [5], in assay [6] and in [7] was “inactive” throughout. Moreover, the Potency result in assay [8], in [9], in assay [10], in [11], in assay [12] and in [13] was “inactive” throughout. Besides, the Potency result in [14] and in assay [15] was “inactive” throughout. In addition, in assay [4], the activity change, positive = activation is 0.547% [at 42.5 µM].
With `O=C(OCC(O)CO)c1ccccc1Nc1ccnc2cc(Cl)ccc12` (stereo not drawn), the Potency entry in assay [1], in assay [16], in assay [6], in assay [7], in assay [8] and in assay [9] was “inactive” each time. Besides, the Potency result in [10], in assay [13], in [14] and in [15] was “inactive” each time. Also, the results for the Potency in [3], in assay [17] and in assay [18] were 26.6 µM (active), 8.49 µM (active) and 8.49 µM (active), respectively. Also, the activity change, positive = activation in assay [4] was -40.1% [at 42.5 µM].
Take `Oc1cccc(O)c1O`: the Potency result in assay [1], in [3], in assay [16], in assay [5], in assay [6] and in assay [7] was “inactive” each time. In addition, the Potency result in [17], in assay [9], in assay [10], in assay [11], in assay [13] and in assay [14] was “inactive” in each case. Also, the Potency entry in assay [15] is “inactive”. For the same compound, the call in assay [19] was inactive. Further, the activity change, positive = activation in assay [4] was 0.0681%. Further, the max response in assay [18] is 1.23%.
Regarding `CC(=O)OCC[N+](C)(C)C`, the Potency result in assay [1], in assay [2], in [16], in assay [5], in assay [6] and in assay [7] was “inactive” throughout. Further, the Potency result in [8], in assay [17], in assay [9], in assay [10], in assay [11] and in assay [12] was “inactive” each time. Further, the Potency entry in [13], in [14] and in [15] was “inactive” throughout. Further, in assay [18], the max response was 1.87%.
As for `O=C(CCc1ccc(O)cc1)c1c(O)cc(O)cc1O`, the Potency result in [1], in assay [16], in assay [6], in assay [7], in [8] and in [9] was “inactive” throughout. The Potency result in assay [10], in [11], in assay [12], in [13] and in assay [14] was “inactive” in each case. Moreover, in assay [4], the activity change, positive = activation is -22.5%. Also, the Potency in assay [17] was 25.1 µM (active); in assay [18], 39.8 µM (active); in assay [15] it was 39.8 µM (active).
As for `CC(=O)OCC(=O)NCCCOc1cccc(CN2CCCCC2)c1`, the Potency entry in assay [20], in [2], in assay [3], in [16], in assay [5] and in assay [6] was “inactive” in each case. In addition, the Potency result in assay [7], in [8], in [17], in assay [9], in assay [10] and in [11] was “inactive” in each case. The Potency entry in assay [12], in assay [13], in assay [14] and in [15] was “inactive” each time. Also, in assay [19], the compound was called inactive. The activity change, positive = activation in assay [4] was 4.2% [at 42.5 µM]. Further, the max response in assay [18] was 1.71%.
Regarding `CC(O)c1ccccc1` (stereo not drawn), the Potency result in assay [1], in assay [2], in assay [3], in assay [16], in [5] and in [6] was “inactive” throughout. The Potency entry in [7], in assay [8], in assay [17], in assay [9], in [10] and in [11] was “inactive” in each case. For the same compound, the Potency result in assay [12], in assay [13], in assay [14] and in [15] was “inactive” in each case. In [4], the activity change, positive = activation is 5.42%. In addition, the max response in [18] was 19.3%.
